The list is not random: actives were taken first. Their share in the collection is about 27%.
CYP2C9 act – increases human cytochrome P450 2C9 activity | P11712 | hit rate 1.4% among 96,000 | activation factor at 5 µM | recombinant CYP2C9, luciferin-H conversion, luminescence; active compounds read high; factor 1 = untreated enzyme, 0 = blocked;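 active means activation factor of 2 or more for CYP2C9 at a 5 µM dose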
Target sequence (P11712 whole entry, looked up): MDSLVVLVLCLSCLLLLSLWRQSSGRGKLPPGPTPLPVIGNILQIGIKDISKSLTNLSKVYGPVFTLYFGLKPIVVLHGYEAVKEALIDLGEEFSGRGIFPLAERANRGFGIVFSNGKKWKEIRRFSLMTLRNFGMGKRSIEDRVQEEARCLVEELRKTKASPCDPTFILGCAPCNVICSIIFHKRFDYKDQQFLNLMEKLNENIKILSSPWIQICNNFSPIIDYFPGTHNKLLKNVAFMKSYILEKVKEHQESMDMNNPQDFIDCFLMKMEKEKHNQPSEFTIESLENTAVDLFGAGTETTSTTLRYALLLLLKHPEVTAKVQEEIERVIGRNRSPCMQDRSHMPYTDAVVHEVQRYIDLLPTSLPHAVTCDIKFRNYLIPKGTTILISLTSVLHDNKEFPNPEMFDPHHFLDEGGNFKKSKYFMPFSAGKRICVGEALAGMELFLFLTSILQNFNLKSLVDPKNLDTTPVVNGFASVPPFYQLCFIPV
CYP2C9 inhib – human CYP2C9 inhibition | CYP2C9 Supersomes, luciferin-H conversion, luminescence | inhibition, % at 5 µM | hit rate 20% among 96,000 | AID 777;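 active means blocking of liver enzyme CYP2C9 beyond about 50% at 5 µM, limit read from the data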
CYP2C19 activ – cytochrome P450 2C19 (human) activation | P33261 | recombinant CYP2C19, luciferin-H EGE luminescence; active compounds read high; 0 = fully inhibited enzyme, 1 = untreated enzyme | activation factor at 5 µM | 96,000 tested, under 10 active;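 active means activation factor of at least 2 at 5 µM in the primary screen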
CYP2C19 inh – human CYP2C19 inhibition; CYP2C19 Supersomes, luciferin-H EGE luminescence, 30 min; inhibition, % at 5 µM; hit rate 21% among 96,000;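 active means CYP2C19 inhibition above a set limit at 5 µM in the primary screen, cut at about 50% in these data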
Cav3 T inh – blocks human Cav3.2 T-type calcium channel. AID 449739. hit rate 4% among 100,000. Cav3.2-expressing cells, Fluo-4 calcium fluorescence FDSS; active compounds read low. B-score at 10 µM;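 active means single-dose well whose peak fluorescence ratio is a statistical outlier from its plate by either plate-standardised score or position-corrected B-score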
A number is an active result.

Results for CCN(CC)c1ccc(/C=C(/C#N)c2nc3ccccc3[nH]2)c(OC(C)C)c1 ?
CYP2C9 act: inactive; CYP2C9 inhib: 74; CYP2C19 activ: inactive; CYP2C19 inh: inactive; Cav3 T inh: -3.5

How did CC1Cc2ccccc2N1C(=O)c1ccc2snnc2c1 (stereo unspecified) do in these assays?
CYP2C9 act: inactive; CYP2C9 inhib: inactive; CYP2C19 activ: inactive; CYP2C19 inh: 81.2; Cav3 T inh: inactive

How did O=C(NCCN1CCOCC1)c1cc2c(=O)n3ccccc3nc2n1Cc1ccccc1 do in these assays?
CYP2C9 act: inactive; CYP2C9 inhib: inactive; CYP2C19 activ: inactive; CYP2C19 inh: 54.8; Cav3 T inh: inactive

What do the screens show for `Cc1ccc(S(=O)(=O)N2CCSC2c2ccco2)cc1` (stereo unspecified)?
CYP2C9 act: inactive; CYP2C9 inhib: inactive; CYP2C19 activ: inactive; CYP2C19 inh: 96; Cav3 T inh: inactive

What do the screens show for `CCc1ccc(NC(=O)CN(c2ccc3c(c2)OCO3)S(=O)(=O)c2c(C)noc2C)cc1`?
CYP2C9 act: inactive; CYP2C9 inhib: inactive; CYP2C19 activ: inactive; CYP2C19 inh: inactive; Cav3 T inh: inactive

How did CSc1cc(C)n(-c2ccccc2)c(=S)c1C(C)=O do in these assays?
CYP2C9 act: inactive; CYP2C9 inhib: inactive; CYP2C19 activ: inactive; CYP2C19 inh: inactive

What do the screens show for `CCOC(=O)C1=C(C)N2C(=C(C#N)[C@@H]1c1ccc(C(=O)OC)cc1)SC[C@@]2(O)C(C)(C)C`?
CYP2C9 act: inactive; CYP2C9 inhib: 98; CYP2C19 activ: inactive; CYP2C19 inh: 97; Cav3 T inh: -5.8

Results for Brc1ccc(NC2=Nc3ccccc3CC2)cc1 ?
CYP2C9 act: inactive; CYP2C9 inhib: inactive; CYP2C19 activ: inactive; CYP2C19 inh: 52; Cav3 T inh: inactive

Results for CC1CCCC(C)N1CCNC(=O)C1CCN(S(=O)(=O)N2CCCCC2)CC1 (stereo unspecified) ?
CYP2C9 act: inactive; CYP2C9 inhib: inactive; CYP2C19 activ: inactive; CYP2C19 inh: inactive; Cav3 T inh: inactive

Results for O=C1C2ON(c3ccccc3)C(c3ccccc3F)C2C(=O)N1c1ccccc1 (stereo unspecified) ?
CYP2C9 act: inactive; CYP2C9 inhib: inactive; CYP2C19 activ: inactive; CYP2C19 inh: inactive; Cav3 T inh: inactive

What do the screens show for `COC(=O)C1=C(C)NC(C)=C(C(=O)OC)C1c1ccccn1`?
CYP2C9 act: inactive; CYP2C9 inhib: 83; CYP2C19 activ: inactive; CYP2C19 inh: inactive; Cav3 T inh: inactive

How did CCOc1ccc(NC(=O)C2CC(=O)N(CC)C(=Nc3ccc4c(c3)OCO4)S2)cc1 (stereo unspecified) do in these assays?
CYP2C9 act: inactive; CYP2C9 inhib: inactive; CYP2C19 activ: inactive; CYP2C19 inh: inactive; Cav3 T inh: inactive

How did Cc1cc(C(=O)Nc2c(C)cccc2C)n(-c2ccccc2)n1 do in these assays?
CYP2C9 act: inactive; CYP2C9 inhib: inactive; CYP2C19 activ: inactive; CYP2C19 inh: inactive; Cav3 T inh: inactive

Results for Cc1ccc(NC2=NC(c3ccco3)n3c(nc(C)cc3=O)N2)c(C)c1 (stereo unspecified) ?
CYP2C9 act: inactive; CYP2C9 inhib: inactive; CYP2C19 activ: inactive; CYP2C19 inh: inactive

What do the screens show for `Cc1cc(NC(=O)c2ccc(C)s2)n(-c2ccccc2)n1`?
CYP2C9 act: inactive; CYP2C9 inhib: inactive; CYP2C19 activ: inactive; CYP2C19 inh: 76; Cav3 T inh: inactive

What do the screens show for `OC(CNC1CCCCC1)CN1CCN(CC(O)CNC2CCCCC2)CC1` (stereo unspecified)?
CYP2C9 act: inactive; CYP2C9 inhib: inactive; CYP2C19 activ: inactive; CYP2C19 inh: inactive

How did CS(=O)(=O)N(Cc1ccc(C(=O)NC2CCCCC2O)cc1)c1ccccc1 (stereo unspecified) do in these assays?
CYP2C9 act: inactive; CYP2C9 inhib: inactive; CYP2C19 activ: inactive; CYP2C19 inh: inactive; Cav3 T inh: inactive

Results for COc1cc([N+](=O)[O-])ccc1NC(=O)CN(C)C ?
CYP2C9 act: inactive; CYP2C9 inhib: inactive; CYP2C19 activ: inactive; CYP2C19 inh: inactive; Cav3 T inh: inactive

What do the screens show for `CN(Cc1ccccc1)C(=O)Cn1cccc1C(=O)c1ccccc1`?
CYP2C9 act: inactive; CYP2C9 inhib: inactive; CYP2C19 activ: inactive; CYP2C19 inh: 69.8; Cav3 T inh: inactive

Results for COc1ccc2c(c1OC)C(=O)N1c3cccc(Cl)c3C(=O)OC21 (stereo unspecified) ?
CYP2C9 act: inactive; CYP2C9 inhib: inactive; CYP2C19 activ: inactive; CYP2C19 inh: inactive; Cav3 T inh: -4.3

What do the screens show for `O=c1c2ccccc2nc(SCc2nc3ccccc3s2)n1Cc1ccco1`?
CYP2C9 act: inactive; CYP2C9 inhib: 55; CYP2C19 activ: inactive; CYP2C19 inh: inactive; Cav3 T inh: inactive

Results for CC(=O)N1CCc2cc(Br)cc(S(=O)(=O)NCC3CCCO3)c21 (stereo unspecified) ?
CYP2C9 act: inactive; CYP2C9 inhib: inactive; CYP2C19 activ: inactive; CYP2C19 inh: inactive; Cav3 T inh: inactive

How did COc1ccc(C(=O)Cn2nnc(-c3ccccc3F)n2)cc1 do in these assays?
CYP2C9 act: inactive; CYP2C9 inhib: inactive; CYP2C19 activ: inactive; CYP2C19 inh: 55; Cav3 T inh: inactive

Results for O=C(COC(=O)c1ccco1)c1ccc2ccccc2c1 ?
CYP2C9 act: inactive; CYP2C9 inhib: inactive; CYP2C19 activ: inactive; CYP2C19 inh: inactive; Cav3 T inh: inactive

How did c1ccc(-n2c(Sc3cnccn3)nnc2-c2cccs2)cc1 do in these assays?
CYP2C9 act: inactive; CYP2C9 inhib: inactive; CYP2C19 activ: inactive; CYP2C19 inh: 71; Cav3 T inh: inactive

What do the screens show for `Cc1cc(N2CCCCC2)nc2ccc(NC(=O)c3ccc(Br)o3)cc12`?
CYP2C9 act: inactive; CYP2C9 inhib: 81; CYP2C19 activ: inactive; CYP2C19 inh: 94; Cav3 T inh: -4.9

Results for CCOc1cc(C2Nc3ccccc3C(=O)N2c2ccccc2OC)ccc1O (stereo unspecified) ?
CYP2C9 act: inactive; CYP2C9 inhib: 52; CYP2C19 activ: inactive; CYP2C19 inh: inactive; Cav3 T inh: inactive

What do the screens show for `O=C(CSc1nnc2c(n1)[nH]c1ccccc12)Nc1ccc2c(c1)OCO2`?
CYP2C9 act: inactive; CYP2C9 inhib: 64.3; CYP2C19 activ: inactive; CYP2C19 inh: inactive; Cav3 T inh: inactive

What do the screens show for `CCN(CC)c1cc2nc(C)n(Cc3ccccc3)c(=O)c2cc1NC(=O)C1CC1`?
Cav3 T inh: inactive

Results for CCC(=O)Nc1nnc(-c2ccncc2)s1 ?
CYP2C9 act: inactive; CYP2C9 inhib: inactive; CYP2C19 activ: inactive; CYP2C19 inh: 75; Cav3 T inh: inactive

How did CCOCc1cnc(C)nc1NCC(=O)c1c(C)[nH]c2ccc(OC)cc12 do in these assays?
CYP2C9 act: inactive; CYP2C9 inhib: inactive; CYP2C19 activ: inactive; CYP2C19 inh: inactive; Cav3 T inh: inactive

Results for COc1ccc(-c2nnn(CC(=O)N(CC(=O)NCCC(C)C)c3ccccc3)n2)cc1OC ?
CYP2C9 act: inactive; CYP2C9 inhib: inactive; CYP2C19 activ: inactive; CYP2C19 inh: inactive; Cav3 T inh: inactive

Results for CCCc1nc2ccccc2c(=O)n1NC(=O)c1c(O)c2cccc3c2n(c1=O)CCC3 ?
CYP2C9 act: inactive; CYP2C9 inhib: inactive; CYP2C19 activ: inactive; CYP2C19 inh: inactive; Cav3 T inh: -8

Results for CC1(c2nnc(Cc3ccccc3)o2)CC(c2c(Cl)cccc2Cl)=NO1 (stereo unspecified) ?
Cav3 T inh: inactive

How did O=C(Oc1ccc(-c2ccccc2)cc1)N1CCOCC1 do in these assays?
CYP2C9 act: inactive; CYP2C9 inhib: inactive; CYP2C19 activ: inactive; CYP2C19 inh: inactive; Cav3 T inh: inactive

What do the screens show for `COc1ccc(OC)c(NC(=O)[C@H]2CC=CC[C@H]2C(=O)O)c1`?
CYP2C9 act: inactive; CYP2C9 inhib: inactive; CYP2C19 activ: inactive; CYP2C19 inh: inactive; Cav3 T inh: inactive
